Hits are enriched below; roughly 1.1% of the tested compounds scored in any of these assays.
Pin1 inhibitor = qHTS Assay to Find Inhibitors of Pin1. Peptidyl-prolyl cis-trans isomerase NIMA-interacting 1 (Homo sapiens), Q13526. Pin1 FP peptide displacement, HiFluor488, 10 min. Potency, µM (highest dose often 115 µM), for inactives: at the top dose activity, negative = inhibition, actives largely listed as inhibitors. 390,000 compounds, 0.009% hits. AID 504891, 2011; active means well fitted inhibition curve with a large enough effect in the polarisation, with a control signal flat, not every such curve was filed as active; inconclusive means small, poorly fitted or top-dose-only effect, or effect the other way, or a change in a side signal; inactive means no such curve, though single readings can be large or run the other way; the % refers to the polarisation
PGK inhibitor = qHTS Assay to Find Inhibitors of Phosphoglycerate Kinase. Potency, µM (series often up to 57.5 µM), for the others: at the highest dose activity change, negative = inhibition, actives largely listed as inhibitors. PGK/GAPDH coupled, Kinase-Glo luminescence, 60 min. Phosphoglycerate kinase, glycosomal (Trypanosoma brucei brucei), P07378. 380,000 compounds, 0.043% hits; further: nearly all actives have a fitted effect of over 60% in size
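Recombinant glycosomal PGK reaction used 1,3-bisphosphoglycerate generated in-well by GAPDH (100nM final) in 100mM TEA pH 7.6, 5mM MgCl2, 0.01% Tween-20. After 60 minutes at room temperature, ATP was read by Kinase-Glo Plus luminescence end-point.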
VDR inh = Inhibitors of the vitamin D receptor (VDR): qHTS | Vitamin D3 receptor (Homo sapiens), P11473 | VDR-SRC2-3 peptide fluorescence polarization, 2 h | Potency, µM, for inactives: max response, negative = inhibition, actives largely listed as inhibitors | 400,000 compounds, 0.93% hits | AID 504847, 2011
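Fluorescence polarization assay of small-molecule disruption of VDR binding to coregulator peptide SRC2-3. Compounds and controls pin-transferred, then read after 2 h incubation at ambient room temperature.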
GLS inhibitor = qHTS for Inhibitors of Glutaminase (GLS); Glutaminase kidney isoform, mitochondrial (Homo sapiens), O94925; GLS enzymatic activity, qHTS titration; Potency, µM (highest dose often 45.5 µM), for the others: at the top dose activity change, negative = inhibition, hits mostly inhibitors; 410,000 compounds, 0.21% hits
Target sequence (O94925 whole entry, looked up, canonical isoform): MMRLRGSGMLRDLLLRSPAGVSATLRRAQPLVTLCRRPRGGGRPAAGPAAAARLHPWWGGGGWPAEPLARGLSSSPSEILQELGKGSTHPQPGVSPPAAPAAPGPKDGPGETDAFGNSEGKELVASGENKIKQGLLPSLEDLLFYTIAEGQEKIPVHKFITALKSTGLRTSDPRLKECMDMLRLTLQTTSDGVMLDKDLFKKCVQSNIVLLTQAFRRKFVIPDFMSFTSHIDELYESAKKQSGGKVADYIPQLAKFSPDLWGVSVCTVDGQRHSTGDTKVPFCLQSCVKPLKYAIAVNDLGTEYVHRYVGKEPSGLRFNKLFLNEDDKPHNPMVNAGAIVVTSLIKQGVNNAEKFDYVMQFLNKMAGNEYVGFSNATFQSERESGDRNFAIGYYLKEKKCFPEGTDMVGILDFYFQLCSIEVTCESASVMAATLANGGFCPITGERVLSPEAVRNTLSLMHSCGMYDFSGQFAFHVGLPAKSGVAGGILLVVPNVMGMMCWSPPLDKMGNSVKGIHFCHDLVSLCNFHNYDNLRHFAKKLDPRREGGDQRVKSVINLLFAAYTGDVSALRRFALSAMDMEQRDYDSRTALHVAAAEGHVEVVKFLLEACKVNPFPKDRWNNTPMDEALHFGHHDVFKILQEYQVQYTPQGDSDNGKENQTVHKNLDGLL
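Read-out is an Amplex red fluorescence increase coupled through glutamate oxidase and HRP, measured before and after 30 min room-temperature incubation. hKGA is in 45 mM KH2PO4 (pH 8.2) with 0.02% Tween-20; glutamine added as 1mM solution.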
Tb PFK inh = qHTS Assay to Find Inhibitors of T. brucei phosphofructokinase | ATP-dependent 6-phosphofructokinase (Trypanosoma brucei brucei), O15648 | 330,000 compounds, 0.17% hits | Potency, µM (doses to about 57.5 µM), for inactives: at the top dose activity, negative = inhibition, usual class: inhibitors | T. brucei PFK, ADP-Glo luminescence;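 further: 0% = uninhibited 1x PFK enzyme wells and -100% = no-enzyme wells; nearly all actives have a fitted effect of over 60% in size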
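ADP-Glo luminescence quantified ADP after 45 min at room temperature, with 1.25 nM T. brucei PFK, 0.1 mM ATP and 0.5 mM fructose-6-phosphate in pH 8.0 TEA buffer. qHTS titrations up to 57 µM; curves classified by quality.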
* hit, by the source's call; i = inactive; ? = inconclusive; . = not tested or not shown; ! = a repeat was not active. Unless noted, the call rests on the fitted dose curve; in most records, active means well fitted curve in the direction sought with a large enough effect; inconclusive means small, poorly fitted or top-dose-only effect, or another doubt; inactive means no such curve, though single readings can be large; an effect the other way counts as inactive or inconclusive. Unless noted, on the % scale 0 is the no-effect control and ±100 the full control effect; potency means the concentration at half of the fitted maximal effect.

SMILES	Pin1 inhibitor	PGK inhibitor	VDR inh	GLS inhibitor	Tb PFK inh
CCCCC[C@H](O)/C=C/C=C\C/C=C\CCCCC(=O)O	.	.	12.3%	.	.
COc1cccc(-n2c(SCC(=O)NCCC3=CCCCC3)nc3n[nH]c(C)c3c2=N)c1	3.8%	-1.7%	-15.0%	20µM*	9.2%
C=CC[C@H]1C=C[C@@H](C(C(=O)OC)C(=O)OC)CN1C(C)=O	-3.9%	-6.5%	?	8.2%	.
CCCCOC(=O)Nc1ccc(S(=O)(=O)Nc2nc(C)cc(C)n2)cc1	4.7%	i	13.9%	-7.8%	5.7%
CC(C)CC1=C/C(=C/c2ccc(-c3ccccc3)o2)C(=O)O1	?	-8.2%	?	11.2µM*	4.0%
S=c1[nH]nc(Cc2ccc(Br)cc2)n1/N=C/c1ccc(Cl)cc1	-1.6%	-8.9%	79.4µM*	3.5%	-16.2%
CCOC(=O)CS(=O)(=O)c1nc(-c2ccc(F)cc2)cc(C(F)(F)F)n1	-1.1%	-6.3%	?	26.1%	?
Cc1ccccc1OCCN1C(=O)C(=O)c2cccc(C)c21	0.8%	i	50.1µM*	-0.5%	-3.0%
CCOc1ccc(C(=S)NC2CCCCC2)cc1OC	0.5%	3.5%	50.1µM*	-7.8%	-2.7%
COc1cc(-c2nnc3n2CCCCC3)cc(OC)c1OC	-5.2%	-2.3%	10.6%	0.4%	0.9%
CCOC(=O)c1[nH]c(C)c(C(=O)NCCc2ccccc2)c1C	4.1%	3.1%	-1.0%	-7.5%	.
O=C(O)C(O)c1ccccc1 (stereo unspecified)	0.0%	-0.6%	-16.7%	5.3%	-0.8%
COc1ccc(NC(=O)Cn2c(SCc3ccc(C)cc3)nc3cccnc32)c(OC)c1	1.0%	i	1.1%	-9.2%	.
CC(=O)N1CCCc2cc(S(=O)(=O)N(C)CC(=O)Nc3ccc(C(C)C)cc3)ccc21	-7.2%	-0.4%	12.7%	7.5%	.
CCc1ccccc1N1CC23C=CC(O2)C(C(=O)O)C3C1=O (stereo unspecified)	-0.3%	-4.1%	89.1µM*	24.7%	4.6%
CCC(C)NC(=O)C1CCC(CNS(=O)(=O)c2ccccc2)CC1 (stereo unspecified)	8.0%	7.6%	13.0%	8.5%	4.0%
CCCCC(=O)N(C)c1c(C)nc2ccc(C(=O)N3CCN(c4ccccc4)CC3)cn12	.	.	.	17.2%	.
COc1ccccc1N1CCN(C(=O)COc2cc(C)ccc2C)CC1	-0.5%	-4.8%	39.8µM*	3.1%	-4.3%
Cc1c(C(=O)Nc2nc(-c3ccc(F)cc3)ns2)oc2ccc(Cl)cc12	1.0%	-12.5%	6.1%	-8.7%	.
CCC(C)NC(=O)CCSc1nc(-c2ccc(OC)cc2)cc(C(F)(F)F)n1 (stereo unspecified)	-4.0%	0.8%	-0.7%	-0.5%	.
O=C1C=C(O)c2ccccc2C1=O	.	.	8.91µM*	.	.
O=C(O)c1ccc2[nH]c3c(c2c1)CSCC3	?	-0.8%	44.7µM*	-29.7%	?
Cc1onc(-c2c(F)cccc2Cl)c1C(=O)N[C@@H]1C(=O)N2[C@H]1SC(C)(C)[C@H]2C(=O)O	.	.	-2.9%	3.55µM*	.
O=C(O)c1ccccc1NC(c1ccccc1)c1ccc2cccnc2c1O (stereo unspecified)	?	-1.0%	35.5µM*	-13.0%	.
COc1cc2c(C#N)c(N3CCCC3)nc(N)c2c(N)n1	?	?	28.2µM*!	11.2%	1.4%
O=C1CCc2cccc(O)c2N1	0.5%	-2.1%	-6.2%	19.1%	.
Cc1ccc(CSc2cn(CC(=O)N3CCCCCC3)c3ccccc23)cc1	-1.1%	-1.4%	-0.2%	-7.9%	.
O=C(O)c1ccc(C[n+]2c(-c3ccccc3)csc2Nc2ccccc2)cc1	-2.0%	14.8%	-17.7%	8.4%	0.0%

High-throughput results (PubChem)
